Assay results as given in PubChem BioAssay (EPA / NIEHS).
Active and inactive are the calls of the source. Rule for the calls: active = hit-call score of the fitted dose curve at least 0.9, where 1 is the maximum; inactive = score below 0.9.

Columns and labels:
[1] = APR_HepG2_CellLoss_72hr: Apredica 72-hour HepG2 Assay for Cell Loss (AID 2282915); conditions: high-content imaging
Procedure, shortened: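 HepG2 cells were exposed for 72 hr to compounds at 0.39–200 uM (ten concentrations, duplicate) in 0.5% v/v final DMSO. Nuclei were stained with Hoechst 33342 after 3.7% formaldehyde fixation, imaged at 20x, and counted; fits bidirectional versus DMSO.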

[2] = APR_HepG2_P-H2AX_72hr: Apredica 72-hour HepG2 Assay for H2AX Phosphorylation (AID 2282916); conditions: imaging, actives raise or lower the signal;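 note: phospho-histone H2A.x immunostain intensity per cell marking DNA damage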
Procedure, shortened: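 HepG2; cpd 0.39–200 uM ×10 conc, duplicates; 0.5% DMSO; 72 hr. Fix 3.7% formaldehyde 30 min RT, 0.5% Triton X-100 10 min. Anti-phospho-H2A.x 1:200 + Hoechst 2 ug/mL, 60 min RT; ArrayScan imaging.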

[3] = APR_HepG2_MitoMembPot_72hr: Apredica 72-hour HepG2 Assay for Mitochondrial Membrane Potential (AID 2282917); conditions: imaging, actives raise or lower the signal
Procedure, shortened: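 HepG2 cells exposed 72 h to compounds at 0.39–200 uM (0.5% v/v DMSO, duplicates); MitoTracker Red CMXRos 250 nM loaded 30 min before 3.7% formaldehyde fixation, imaged by HCS fluorescence. Bidirectional fit versus DMSO.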

[4] = APR_HepG2_MitoticArrest_72hr: Apredica 72-hour HepG2 Assay for Mitotic Arrest (AID 2282918); conditions: high-content imaging, actives raise or lower the signal
Procedure, shortened: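 HepG2 cells treated 72 h at 0.39–200 uM, 0.5% DMSO final; formaldehyde-fixed, stained with Hoechst 33342 and phospho-histone H3 antibody, imaged by high-content fluorescence; bidirectional fit versus DMSO.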

[5] = APR_HepG2_MicrotubuleCSK_72hr: Apredica 72-hour HepG2 Assay for Microtubule CSK Stabilty (AID 2282919); conditions: HepG2 microtubule cytoskeleton, high-content imaging, actives raise or lower the signal
Procedure, shortened: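 HepG2 human liver cells were dosed for 72 h at ten concentrations from 0.39 to 200 uM in duplicate (0.5% v/v DMSO final). Fixed, permeabilized cells were immunostained for alpha-tubulin (Cy5) with a Hoechst counterstain and imaged at 20x.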

[6] = APR_HepG2_P-H2AX_24hr: Apredica 24-hour HepG2 Assay for H2AX Phosphorylation (AID 2282920); conditions: high-content imaging, actives raise or lower the signal
Procedure, shortened: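 HepG2 cells dosed 24 h at 0.39–200 uM (10 points, duplicate, 0.5% DMSO final). Formaldehyde-fixed and permeabilized, then immunostained for phospho-H2A.x with Hoechst. Fluorescence quantified by high-content imaging, fitted bidirectionally versus DMSO.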

[7] = APR_HepG2_StressKinase_72hr: Apredica 72-hour HepG2 Assay for Stress Kinase (AID 2282921); conditions: HepG2 stress kinase (phospho-c-Jun) imaging, actives raise or lower the signal
Procedure, shortened: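 Dose 0.39–200 uM (10 pts, duplicate), 0.5% DMSO; 72 h; fix 3.7% formaldehyde 30 min RT; Triton permeabilize; anti-phospho-c-Jun/Cy3 + Hoechst 60 min RT; image 20x; fit gain/loss vs DMSO.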

[8] = APR_HepG2_StressKinase_24hr: Apredica 24-hour HepG2 Assay for Stress Kinase (AID 2282922); conditions: HepG2 stress kinase (phospho-c-Jun) imaging, actives raise or lower the signal
Procedure, shortened: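 HepG2 cells exposed 24 hr to compound at 0.39–200 uM (10 concentrations, duplicate), 0.5% v/v DMSO final. Fixed in 3.7% formaldehyde, permeabilized with Triton X-100, immunolabeled for phospho-c-Jun with Hoechst 33342; HCS fluorescence imaging, bidirectional fit versus DMSO.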

[9] = APR_HepG2_p53Act_72hr: Apredica 72-hour HepG2 Assay for p53 Activation (AID 2282923); conditions: high-content imaging, actives raise or lower the signal;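 note: average cellular p53 protein immunofluorescence intensity in HepG2 cells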
Procedure, shortened: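 10-pt conc. 0.39–200 uM, duplicate, 0.5% DMSO; 72 hr exposure; 3.7% formaldehyde fix, 0.5% Triton perm; sheep anti-p53/Cy5 + Hoechst; ArrayScan 20x, 6 images/well; gain/loss fit vs DMSO.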

[10] = APR_HepG2_NuclearSize_72hr: Apredica 72-hour HepG2 Assay for Nuclear Size (AID 2282925); conditions: high-content imaging, actives raise or lower the signal
Procedure, shortened: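 HepG2 cells were exposed to compounds at ten concentrations from 0.39 to 200 uM (duplicate, 0.5% DMSO final) for 72 hr. After fixation in 3.7% formaldehyde, nuclei were stained with Hoechst 33342 (2 ug/mL) and imaged at 20x.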

[11] = ATG_CRE_CIS: Attagene CIS-FACTORIAL HepG2 Assay for human cAMP Responsive Element (CRE) binding protein 3 (AID 2282926); conditions: HepG2 CRE cis-reporter, Attagene multiplexed mRNA; actives raise or lower the signal
Procedure, shortened: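 HepG2 cells transiently transfected with cis-element-driven multiple reporter transcription units; CRE reporter mRNA measured 24 h after dosing by RT-PCR, 6-FAM labelling, HpaI digestion and capillary electrophoresis. Bidirectional fit versus DMSO baseline.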

[12] = biological target: CCAAT/enhancer-binding protein beta (Homo sapiens) (UniProt P17676); experiment: ATG_C_EBP_CIS: Attagene CIS-FACTORIAL HepG2 Assay for human CCAAT/Enhancer Binding Protein (C/EBP) beta (AID 2282927); conditions: HepG2 Attagene cis-factorial transcription factor reporter; actives raise or lower the signal
Sequence of CCAAT/enhancer-binding protein beta (Homo sapiens) (P17676 whole entry, looked up): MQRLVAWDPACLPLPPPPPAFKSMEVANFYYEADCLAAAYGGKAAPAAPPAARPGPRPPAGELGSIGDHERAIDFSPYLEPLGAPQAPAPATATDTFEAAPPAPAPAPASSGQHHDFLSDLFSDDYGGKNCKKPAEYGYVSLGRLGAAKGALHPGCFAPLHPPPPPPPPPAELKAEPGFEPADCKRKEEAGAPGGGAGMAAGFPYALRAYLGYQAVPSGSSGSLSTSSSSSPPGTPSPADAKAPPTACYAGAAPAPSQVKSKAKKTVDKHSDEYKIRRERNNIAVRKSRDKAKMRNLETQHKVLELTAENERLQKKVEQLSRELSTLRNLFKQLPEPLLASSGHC
Procedure, shortened: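 Following a 24 h incubation with test chemical, transfected HepG2 cells yielded RNA whose reporter transcripts were quantified by RT-PCR and fluorescent capillary electrophoresis, with DMSO serving as baseline for bidirectional fitting.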

[13] = ATG_CMV_CIS: Attagene CIS-FACTORIAL HepG2 Assay for human CMV (Internal Marker) (AID 2282928); conditions: HepG2 CMV promoter reporter, transcription factor profiling; actives raise or lower the signal;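 note: endpoint acts as a background internal control marker rather than a target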
Procedure, shortened: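 HepG2 cells transiently transfected with multiple cis-regulated reporter units; 24 h compound exposure. Reporter mRNA quantified by RT-PCR, 6-FAM primer-extension labeling, HpaI digestion and capillary electrophoresis; bidirectional fitting against DMSO baseline.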

[14] = ATG_DR4_LXR_CIS: Attagene CIS-FACTORIAL HepG2 Assay for human Liver X Receptor (LXR), DR4 submotif (AID 2282929); conditions: HepG2 Attagene DR4 cis-reporter, mRNA transcription; actives raise or lower the signal
Procedure, shortened: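 Endogenous factor activity at a DR4 cis-element is read as reporter mRNA in transiently transfected HepG2 cells. Exposure lasts 24 h; transcripts are amplified, fluorescently labelled and sized by capillary electrophoresis, with DMSO as baseline.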

[15] = biological target: Aryl hydrocarbon receptor (Homo sapiens) (UniProt P35869); experiment: ATG_Ahr_CIS: Attagene CIS-FACTORIAL HepG2 Assay for human Aryl Hydrocarbon Receptor (Ahr) (AID 2282930); conditions: HepG2 AhR cis-factorial reporter transcription; actives raise or lower the signal
Sequence of Aryl hydrocarbon receptor (Homo sapiens) (P35869 whole entry, looked up): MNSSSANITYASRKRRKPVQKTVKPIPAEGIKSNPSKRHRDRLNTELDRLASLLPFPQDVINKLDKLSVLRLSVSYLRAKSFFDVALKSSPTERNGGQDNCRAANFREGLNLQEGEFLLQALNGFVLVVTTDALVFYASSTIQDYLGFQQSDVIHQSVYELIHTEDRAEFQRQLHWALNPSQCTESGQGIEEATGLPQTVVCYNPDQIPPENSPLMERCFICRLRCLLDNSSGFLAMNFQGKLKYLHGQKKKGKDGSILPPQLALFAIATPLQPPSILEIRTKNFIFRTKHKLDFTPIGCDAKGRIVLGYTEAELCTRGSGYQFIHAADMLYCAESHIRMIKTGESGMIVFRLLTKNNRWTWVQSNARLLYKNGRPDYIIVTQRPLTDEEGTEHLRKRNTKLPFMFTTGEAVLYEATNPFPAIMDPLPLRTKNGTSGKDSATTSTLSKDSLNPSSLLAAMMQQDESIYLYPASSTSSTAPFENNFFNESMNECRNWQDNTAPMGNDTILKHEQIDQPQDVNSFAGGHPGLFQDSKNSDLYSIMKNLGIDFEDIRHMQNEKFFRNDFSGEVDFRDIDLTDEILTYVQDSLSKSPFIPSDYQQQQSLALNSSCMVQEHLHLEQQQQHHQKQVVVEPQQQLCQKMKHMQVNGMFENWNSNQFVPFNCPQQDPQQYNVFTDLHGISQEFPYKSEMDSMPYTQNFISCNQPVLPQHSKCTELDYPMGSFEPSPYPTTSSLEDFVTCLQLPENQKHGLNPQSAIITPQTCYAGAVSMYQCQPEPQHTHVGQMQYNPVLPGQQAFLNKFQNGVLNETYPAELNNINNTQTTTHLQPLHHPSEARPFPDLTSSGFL
Procedure, shortened: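 Values derive from bidirectional fitting against DMSO negative control. Underlying signal: cis-element reporter mRNA in transiently transfected HepG2, harvested 24 h post-dose and measured by RT-PCR plus capillary electrophoresis.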

[16] = ATG_AP_1_CIS: Attagene CIS-FACTORIAL HepG2 Assay for human Activator Protein 1 (AP-1) (AID 2282931); conditions: HepG2 Attagene cis-factorial AP-1 reporter mRNA; actives raise or lower the signal
Procedure, shortened: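 Fluorescence of labelled PCR fragments separated by capillary electrophoresis gives reporter mRNA levels. HepG2 with transfected cis-regulated reporter units, 24 h exposure; DMSO serves as baseline for bidirectional curve fits.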

[17] = ATG_AP_2_CIS: Attagene CIS-FACTORIAL HepG2 Assay for human Activator Protein 2 (AP-2) (AID 2282932); conditions: HepG2 AP-2 cis-reporter, Attagene transcription factor profiling; actives raise or lower the signal
Procedure, shortened: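 Bidirectional curve fitting against DMSO was applied to reporter mRNA signals from HepG2 cells 24 h after dosing. Cis-promoter reporter units, transiently transfected, were read by RT-PCR plus capillary electrophoresis.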

[18] = ATG_BRE_CIS: Attagene CIS-FACTORIAL HepG2 Assay for human Bone Morphogenetic Protein (BMP) Response Element (BRE) (AID 2282933); conditions: HepG2 BMP response element reporter, Attagene transcription factor profiling; actives raise or lower the signal
Procedure, shortened: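 After a 24 h chemical treatment, transiently transfected HepG2 cells were lysed for RNA; reporter transcripts were quantified by fluorescent RT-PCR and capillary electrophoresis, normalised to DMSO.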

[19] = APR_HepG2_MitoMass_72hr: Apredica 72-hour HepG2 Assay for Mitochondrial Mass (AID 2282924); conditions: high-content imaging, actives raise or lower the signal;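 note: MitoTracker Red CMXRos stain intensity per cell imaged as mitochondrial mass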
Procedure, shortened: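 HepG2 cells were exposed for 72 hr to compounds at 0.39–200 uM (ten concentrations, duplicate, 0.5% v/v DMSO final). Live cells were stained with 250 nM MitoTracker Red CMXRos for 30 min, then fixed in 3.7% formaldehyde and imaged by HCS fluorescence.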

[20] = biological target: Retinoic acid receptor alpha (Homo sapiens) (UniProt P10276); experiment: ATG_DR5_RAR_CIS: Attagene CIS-FACTORIAL HepG2 Assay for human Retinoic Acid Receptor Alpha (RARE), DR5 submotif (AID 2282934); conditions: HepG2 Attagene cis-factorial RARE DR5 reporter, mRNA; actives raise or lower the signal;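 for AC50: reporter responds to endogenous RAR alpha beta and gamma in HepG2 not RARA alone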
Sequence of Retinoic acid receptor alpha (Homo sapiens) (P10276 whole entry, looked up): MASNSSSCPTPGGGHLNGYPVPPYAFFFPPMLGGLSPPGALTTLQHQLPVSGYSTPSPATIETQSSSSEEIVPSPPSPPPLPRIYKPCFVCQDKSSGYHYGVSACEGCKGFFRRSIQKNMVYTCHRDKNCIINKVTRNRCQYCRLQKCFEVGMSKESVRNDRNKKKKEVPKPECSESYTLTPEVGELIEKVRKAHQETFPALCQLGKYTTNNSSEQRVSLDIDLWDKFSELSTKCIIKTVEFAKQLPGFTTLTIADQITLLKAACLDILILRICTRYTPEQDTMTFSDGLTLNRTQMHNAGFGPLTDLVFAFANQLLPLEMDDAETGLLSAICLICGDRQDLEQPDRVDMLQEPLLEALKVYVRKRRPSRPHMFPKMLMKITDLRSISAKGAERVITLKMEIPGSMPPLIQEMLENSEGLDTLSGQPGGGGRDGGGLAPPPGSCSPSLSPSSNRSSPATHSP
Procedure, shortened: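 Endpoint fitted in both directions relative to DMSO as negative control. It reflects DR5 cis-element reporter mRNA induction in transiently transfected HepG2 cells, measured 24 h after dosing through RT-PCR and fluorescent capillary electrophoresis.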

Measured: AC50

CCCCCCCC=O
not listed: [19] | [20]
inactive: all other assays above

O=[N+]([O-])C(CO)(CO)CO
active: [1] 107 µM | [4] 105 µM | [7] 112 µM | [9] 119 µM | [15] 68.9 µM
not listed: [2] | [12]
inactive: all other assays above

Cc1nc(C)nc(N2C[C@@H](C)N(c3ccnc([C@@H](C)O)n3)[C@@H](C)C2)n1
active: [16] 23.1 µM
not listed: [2]
inactive: all other assays above

CCNc1cccc(C)c1
not listed: [2]
inactive: all other assays above

COc1cc(/C=C/C(=O)CC(=O)/C=C/c2ccc(O)c(OC)c2)ccc1O
inactive: [3] | [10] | [11] | [18]
active: [1] 9.56 µM | [2] 15.1 µM | [4] 22 µM | [5] 15.9 µM | [6] 76.1 µM | [7] 11.2 µM | [8] 47.9 µM | [9] 19.1 µM | [13] 54.2 µM | [14] 58.3 µM | [15] 55.2 µM | [16] 54.7 µM | [20] 25.9 µM

Cc1ccc(C)c(O)c1C
active: [1] 12.4 µM | [4] 13.4 µM | [9] 16.9 µM
not listed: [11] | [12] | [19]
inactive: all other assays above

CCc1c(C(=O)NN2CCCCC2)nn(-c2ccc(Cl)cc2Cl)c1-c1ccc(Br)cc1
active: [1] 27.2 µM | [3] 113 µM | [4] 27.7 µM | [5] 30 µM | [6] 70.4 µM | [7] 32.8 µM | [19] 162 µM | [13] 6.36 µM | [14] 1.91 µM | [16] 3.93 µM | [20] 2.16 µM
inactive: [8] | [9] | [10] | [11] | [15] | [17] | [18]

CC1(C)CC(N=C=O)CC(C)(CN=C=O)C1 (stereo not drawn)
active: [2] 101 µM | [4] 93.1 µM | [6] 101 µM
not listed: [11] | [19]
inactive: all other assays above

CCOC(=O)CCC(=O)OCC
active: [15] 75.7 µM
not listed: [11] | [19]
inactive: all other assays above

CC(CO)OC(C)CO (stereo not drawn) (tested in a mixture with another compound)
not listed: [11] | [12] | [19] | [20]
inactive: all other assays above

O=C(OCCCCCOC(=O)c1ccccc1)c1ccccc1
active: [1] 100 µM
not listed: [12] | [17] | [19]
inactive: all other assays above

Cc1cccc(Nc2cc(Cl)nc(SCC(=O)O)n2)c1C
not listed: [2] | [17]
inactive: all other assays above

O=C(O)CCCCC(=O)O
active: [15] 72.5 µM
not listed: [11] | [12] | [19] | [20]
inactive: all other assays above

Cc1ccc(C)c(C)c1
not listed: [2]
inactive: all other assays above
